Percent Effect data for 40 compounds are collected here from ChEMBL document CHEMBL3988442, “University of Dundee, Small-Polar-MMV Screening Library” (2021).

The target in one test is T1, Aspartate--tRNA(Asp/Asn) ligase (Mycobacterium tuberculosis (strain ATCC 25618 / H37Rv)) (UniProt P9WFW3). Further: in the data most compounds retested in dose-response had high values.
T1 sequence (whole entry): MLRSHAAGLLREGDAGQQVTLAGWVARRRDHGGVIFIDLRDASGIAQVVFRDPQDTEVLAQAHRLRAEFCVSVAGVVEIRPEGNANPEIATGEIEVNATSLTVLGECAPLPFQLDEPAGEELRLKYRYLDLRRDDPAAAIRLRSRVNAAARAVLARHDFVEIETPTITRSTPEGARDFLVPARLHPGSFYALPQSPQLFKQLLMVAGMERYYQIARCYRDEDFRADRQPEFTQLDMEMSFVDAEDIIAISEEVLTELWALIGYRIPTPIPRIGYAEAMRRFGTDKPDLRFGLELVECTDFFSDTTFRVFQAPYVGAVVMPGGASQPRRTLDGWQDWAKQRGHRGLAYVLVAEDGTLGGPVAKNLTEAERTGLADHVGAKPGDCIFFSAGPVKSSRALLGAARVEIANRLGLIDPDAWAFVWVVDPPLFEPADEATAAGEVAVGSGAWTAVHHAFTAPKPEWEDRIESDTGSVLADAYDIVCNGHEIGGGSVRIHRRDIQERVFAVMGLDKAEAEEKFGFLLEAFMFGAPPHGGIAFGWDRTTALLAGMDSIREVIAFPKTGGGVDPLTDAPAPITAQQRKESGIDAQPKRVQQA
As to the kind of experiment: Assay for Asp RNA synthetase-1 from Mycobacterium tuberculosis. In kind it is functional. On the set-up: scale not given: direction of the effect not stated beside the values. As to conditions: 30 µM.
In the case of `Cc1cc(CNC2CCCN(c3cccnn3)C2)no1` (stereo not given), the Percent Effect is 6.9%.
As to `COc1cc(C(=O)N(C2CC2)C2CC(=O)NC2=O)ccc1C` (stereo not given), the Percent Effect is -3.91%.
Still for that read-out and setting: in the case of `CC(C(=O)NCCCN1CCCCCC1=O)n1cncn1` (stereo not given) it was 2.08%.
With `Cc1cc(=O)n(CC(=O)NCC2CCCO2)c(-c2cccc(Cl)c2)n1` (stereo not given), the Percent Effect is 8.05%.
The same measure, in the same setting: in the case of `Cc1nn(C)c(C)c1CC(=O)N1CCCC(n2ccnc2)C1` (stereo not given) it was -4.83%; in that of `O=C(CSC1=NS(=O)(=O)c2cc(F)ccc2N1)c1ccc(Cl)cc1`, 5.12%; in that of `CC(C)c1noc(CCC(=O)NCC2CCS(=O)(=O)C2)n1` (stereo not given), -3.63%.
Still for that read-out and setting: in the case of `CC(C(=O)N1CCN(c2cnccn2)CC1)n1cncn1` (stereo not given) it was 2.72%; in that of `Nc1ncc2c(n1)CN(C1CCCC1)C2=O`, 6.87%; in that of `CCn1cc(NC(=O)NCC(O)CN2CCCCC2)cn1` (stereo not given), -0.173%.
The same measure, in the same setting: in the case of `Cc1ccccc1CSc1nc(N)cc(N2CC[C@@H](O)C2)n1` it was 0.861%; in that of `CCn1cc(NC(=O)NCC(O)CN2CCc3ccccc3C2)cn1` (stereo not given), 6.51%; in that of `O=C(c1ccc[nH]1)N1CCC2(CC1)C(=O)Nc1ccccc12`, -1.68%.
As for `CCN(CC(=O)NC)S(=O)(=O)N1CCCCCC1`, the Percent Effect was 1.14%.
Same read-out and setting: in the case of `COCCCN1CCC(NC(=O)C(C)C)CC1` it was -2.37%; in that of `CC(C)c1ncc(S(C)(=O)=O)c(C2CCCNC2)n1` (stereo not given), -1.91%.
The same measure, in the same setting: in the case of `O=C(c1ccccn1)N1CCCC(c2nccn2Cc2ccncc2)C1` (stereo not given) it was 6.99%; in that of `Cc1cccnc1NC(=O)C(C)Cn1nc(C(F)(F)F)cc1C` (stereo not given), -2.9%; in that of `O=C(Cc1ccccn1)N1CCN(C(=O)c2cccc3[nH]ncc23)CC1`, -2.75%.
The same measure, in the same setting: in the case of `CC(C)(C)c1ccc(C2(C(=O)NCCS(N)(=O)=O)CC2)cc1` it was 13.3%.
In the case of `Cn1ncc2c(=O)[nH]c(CN3CCC(Cc4ccccc4)CC3)nc21`, the Percent Effect was -5.37%.
On the same count and under the same terms, in the case of `CN1C[C@H]2CCN(C(=O)NC3CCCC3)CC[C@H]2S1(=O)=O` it was 2.12%; in that of `Cc1oncc1C(=O)NCc1cc(=O)n2c(n1)CN(C)CCC2`, 16%; in that of `N#CCSCCCN1CCCN(C(=O)c2ccccc2)CC1`, -4.83%.
In the case of `CC(NC(=O)NCC1(c2ccc(F)cc2)CCC1)c1nncn1C` (stereo not given), the Percent Effect is 2.25%.
Same read-out and setting: in the case of `CCn1cc(CN2CCCN(C(=O)C3=NN(C)C(=O)CC3)CC2)cn1` it was 0.98%; in that of `CC(CNC(=O)N1CCN(CC(F)F)CC1)Cc1cccs1` (stereo not given), -1.76%; in that of `CC(=O)N(C)c1nc(CN2CCOC(Cn3cc(C)cn3)C2)cs1` (stereo not given), -3.86%.
The same measure, in the same setting: in the case of `Cc1nc(-c2ccccc2)sc1C(=O)NCCNc1ncccn1` it was -2.89%; in that of `CN1CCCC(Cc2cncc(C(=O)NCC3CC3)c2)C1` (stereo not given), -1.03%.
Turning to `CC(=O)Nc1nc(C(=O)NC(C)c2ccc(F)cc2)cs1` (stereo not given), the Percent Effect is -3.46%.
Still for that read-out and setting: in the case of `CCCC1(CO)CCCN(c2ncccc2F)C1` (stereo not given) it was 0.836%.
On the same count and under the same terms, in the case of `CC(C1CC1)N(C(=O)NCCCn1nc2ccccn2c1=O)C1CC1` (stereo not given) it was 1.26%.
Still for that read-out and setting: in the case of `Cc1cc(CNc2ccc(C(=O)N3CCCC(C)C3)cc2C)no1` (stereo not given) it was -2.25%; in that of `CNS(=O)(=O)c1ccc(C(=O)NCCc2ccccn2)cc1`, 9.16%.
As for `O=c1nc(CNc2ccccc2)[nH]n1Cc1ccccc1`, the Percent Effect turned out to be 3.89%.
Consider `Cc1cnn(CC2CCCCN2CCCS(N)(=O)=O)c1` (stereo not given), for which the Percent Effect is -8.36%.
Same read-out and setting: in the case of `CC(=O)NC1CCCN(C(=O)Nc2cnc3c(cnn3C(C)C)c2)C1` (stereo not given) it was -4.11%.
Same read-out and setting: in the case of `Cc1cc(C[C@@H]2COC[C@@H]2NC(=O)CN2CCCN(C)CC2)on1` it was -1.58%.
Same read-out and setting: in the case of `COCCCNC(=O)NCc1ccc(C)cc1` it was -3.8%.

Another test has as its target Shiga toxin 2 (Escherichia coli O157:H7) (UniProt P09385+P09386). As to the kind of experiment: E. coli 0.157:H7 Shiga Toxin SOP - stx2 screening assay. Type of test: functional. On the set-up: scale not given: direction of the effect not stated beside the values. As to conditions: 30 µM.
With `Cc1cc(CNC2CCCN(c3cccnn3)C2)no1` (stereo not given), the Percent Effect is -69.6%.
The same measure, in the same setting: in the case of `COc1cc(C(=O)N(C2CC2)C2CC(=O)NC2=O)ccc1C` (stereo not given) it was 3.11%.
The same measure, in the same setting: in the case of `CC(C(=O)NCCCN1CCCCCC1=O)n1cncn1` (stereo not given) it was 20%; in that of `Cc1cc(=O)n(CC(=O)NCC2CCCO2)c(-c2cccc(Cl)c2)n1` (stereo not given), -13.2%; in that of `Cc1nn(C)c(C)c1CC(=O)N1CCCC(n2ccnc2)C1` (stereo not given), 12.9%.
As for `O=C(CSC1=NS(=O)(=O)c2cc(F)ccc2N1)c1ccc(Cl)cc1`, the Percent Effect was -0.176%.
On the same count and under the same terms, in the case of `CC(C)c1noc(CCC(=O)NCC2CCS(=O)(=O)C2)n1` (stereo not given) it was -17.1%; in that of `CC(C(=O)N1CCN(c2cnccn2)CC1)n1cncn1` (stereo not given), 2.13%; in that of `Nc1ncc2c(n1)CN(C1CCCC1)C2=O`, -55.7%.
With `CCn1cc(NC(=O)NCC(O)CN2CCCCC2)cn1` (stereo not given), the Percent Effect is 21.2%.
Still for that read-out and setting: in the case of `Cc1ccccc1CSc1nc(N)cc(N2CC[C@@H](O)C2)n1` it was 5.97%.
Still for that read-out and setting: in the case of `CCn1cc(NC(=O)NCC(O)CN2CCc3ccccc3C2)cn1` (stereo not given) it was -38.6%; in that of `O=C(c1ccc[nH]1)N1CCC2(CC1)C(=O)Nc1ccccc12`, 16.7%.
Consider `CCN(CC(=O)NC)S(=O)(=O)N1CCCCCC1`, for which the Percent Effect is 6.63%.
`COCCCN1CCC(NC(=O)C(C)C)CC1`: the Percent Effect is -36.2%.
On the same count and under the same terms, in the case of `CC(C)c1ncc(S(C)(=O)=O)c(C2CCCNC2)n1` (stereo not given) it was 10.4%; in that of `O=C(c1ccccn1)N1CCCC(c2nccn2Cc2ccncc2)C1` (stereo not given), 4.41%; in that of `Cc1cccnc1NC(=O)C(C)Cn1nc(C(F)(F)F)cc1C` (stereo not given), -1.69%.
Same read-out and setting: in the case of `O=C(Cc1ccccn1)N1CCN(C(=O)c2cccc3[nH]ncc23)CC1` it was 1.83%.
On to `CC(C)(C)c1ccc(C2(C(=O)NCCS(N)(=O)=O)CC2)cc1`, for which the Percent Effect was -15.1%.
Same read-out and setting: in the case of `Cn1ncc2c(=O)[nH]c(CN3CCC(Cc4ccccc4)CC3)nc21` it was 0.0557%; in that of `CN1C[C@H]2CCN(C(=O)NC3CCCC3)CC[C@H]2S1(=O)=O`, -19.5%; in that of `Cc1oncc1C(=O)NCc1cc(=O)n2c(n1)CN(C)CCC2`, -2%.
Still for that read-out and setting: in the case of `N#CCSCCCN1CCCN(C(=O)c2ccccc2)CC1` it was -31.2%.
Same read-out and setting: in the case of `CC(NC(=O)NCC1(c2ccc(F)cc2)CCC1)c1nncn1C` (stereo not given) it was 32.9%; in that of `CCn1cc(CN2CCCN(C(=O)C3=NN(C)C(=O)CC3)CC2)cn1`, 10.4%; in that of `CC(CNC(=O)N1CCN(CC(F)F)CC1)Cc1cccs1` (stereo not given), 0.53%.
Take `CC(=O)N(C)c1nc(CN2CCOC(Cn3cc(C)cn3)C2)cs1` (stereo not given): the Percent Effect is -9.15%.
As for `Cc1nc(-c2ccccc2)sc1C(=O)NCCNc1ncccn1`, the Percent Effect was 28.3%.
With `CN1CCCC(Cc2cncc(C(=O)NCC3CC3)c2)C1` (stereo not given), the Percent Effect worked out at 2.18%.
Same read-out and setting: in the case of `CC(=O)Nc1nc(C(=O)NC(C)c2ccc(F)cc2)cs1` (stereo not given) it was 26.2%; in that of `CCCC1(CO)CCCN(c2ncccc2F)C1` (stereo not given), -7.35%.
Still for that read-out and setting: in the case of `CC(C1CC1)N(C(=O)NCCCn1nc2ccccn2c1=O)C1CC1` (stereo not given) it was -15.6%; in that of `Cc1cc(CNc2ccc(C(=O)N3CCCC(C)C3)cc2C)no1` (stereo not given), 11.6%.
Take `CNS(=O)(=O)c1ccc(C(=O)NCCc2ccccn2)cc1`: the Percent Effect came to 14.4%.
Same read-out and setting: in the case of `O=c1nc(CNc2ccccc2)[nH]n1Cc1ccccc1` it was 2.45%; in that of `Cc1cnn(CC2CCCCN2CCCS(N)(=O)=O)c1` (stereo not given), -56.9%.
On the same count and under the same terms, in the case of `CC(=O)NC1CCCN(C(=O)Nc2cnc3c(cnn3C(C)C)c2)C1` (stereo not given) it was 18%.
On the same count and under the same terms, in the case of `Cc1cc(C[C@@H]2COC[C@@H]2NC(=O)CN2CCCN(C)CC2)on1` it was -5.15%; in that of `COCCCNC(=O)NCc1ccc(C)cc1`, -59.7%.
